Whole data set: some 8,300 sequences, median “log2 fold change of degron read counts, EGFP-low vs EGFP+ sorted cells (limma voom), compound-induced degradation” near -1.1, cut for the highest 2% near 3.2. This is one part of a sample in which the highest values are shown more often than they occur.
T1: CRBN, Q96SW2
T1 chain: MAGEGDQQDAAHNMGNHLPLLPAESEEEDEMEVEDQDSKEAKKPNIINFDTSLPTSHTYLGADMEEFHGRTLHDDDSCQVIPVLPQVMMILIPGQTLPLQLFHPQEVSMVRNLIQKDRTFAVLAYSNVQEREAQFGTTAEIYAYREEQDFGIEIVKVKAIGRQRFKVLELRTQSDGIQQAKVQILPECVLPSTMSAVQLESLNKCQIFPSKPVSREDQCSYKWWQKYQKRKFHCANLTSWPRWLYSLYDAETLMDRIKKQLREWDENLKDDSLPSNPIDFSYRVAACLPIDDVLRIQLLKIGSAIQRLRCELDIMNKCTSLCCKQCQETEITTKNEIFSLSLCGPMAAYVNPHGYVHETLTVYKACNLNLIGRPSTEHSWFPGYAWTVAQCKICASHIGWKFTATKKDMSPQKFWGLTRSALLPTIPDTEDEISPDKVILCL


Biological target: T1, CRBN, Q96SW2
Experiment: log2 fold change of degron read counts, EGFP-low vs EGFP+ sorted cells (limma voom), compound-induced degradation; higher = more compound-induced degradation of the degron-EGFP fusion; degrons are variants of IKZF1/3 zinc finger 2; compound dose not given here
Conditions: Jurkat, 18 h
[1] = compound: compound 19 (5-tert-butyl-thalidomide)
[2] = compound: compound 22 (5-morpholino-thalidomide)
[3] = compound: compound 33 (diphenyl IMiD analogue)
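Note: pooled lentiviral library of zinc finger degron-EGFP fusions in mCherry-positive Jurkat cells, FACS-sorted after compound exposure, with degron abundance counted by next-generation sequencing.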

Row | Sequence | log2 fold change of degron read counts [1] | log2 fold change of degron read counts [2] | log2 fold change of degron read counts [3] | log2 fold change of degron read counts (compound: thalidomide)
1 | FKCEICGRAFTQKGNLLRHIKL [46F_47K_49E_50I_52G_53R_54A_55F_67L_, Q9UKT9] | -2.33 | -3.03 | -3.25 | -2.08
2 | FTCDVCGADFTQKGNLLRHIKL [46F_47T_49D_50V_52G_53A_54D_55F_67L_, Q9UKT9] | -2.29 | -1.84 | -2.04 | -2.29
3 | FMCEVCGAFFTQKGNLLRHIKL [46F_47M_49E_50V_52G_53A_54F_55F_67L_, Q9UKT9] | -2.24 | -2.24 | 0.504 | -1.37
4 | FCCNQCGRAFTQKGNLLRHIKL [46F_47C_49N_50Q_52G_53R_54A_55F_67L_, Q9UKT9] | -2.96 | -3.3 | -2.71 | -2.65
5 | FGCDVCGAEFTQKGNLLRHIKL [46F_47G_49D_50V_52G_53A_54E_55F_67L_, Q9UKT9] | -1.81 | -1.82 | -1.14 | -1.84
6 | FCCPICGRMFTQKGNLLRHIKL [46F_47C_49P_50I_52G_53R_54M_55F_67L_, Q9UKT9] | -0.211 | -0.371 | 0.994 | 0.267
7 | FQCNQCGHEFTQKGNLLRHIKL [46F_47Q_49N_50Q_52G_53H_54E_55F_67L_, Q9UKT9] | -3.09 | -3.12 | -3.48 | -3.28
8 | LCCNQCGFWCTQKGNLLRHIKL [46L_47C_49N_50Q_52G_53F_54W_55C_67L_, Q9UKT9] | -0.952 | -1.34 | -1.18 | -1.07

— the supplement of paper PMC12645437, “Orthogonal IMiD-Degron Pairs Induce Selective Protein Degradation in Cells” (ACS Chemical Biology, 2025)
